PubChem BioAssay (NCATS)
Inconclusive results are not listed. Where a call stands in place of a potency, no number is given. Active and inactive are the calls of the source. Calls follow the shape of the dose curve; as a rule, active = well fitted inhibition curve with a large enough effect; inconclusive = small, poorly fitted or top-dose-only effect; inactive = no such curve, though single readings can be large or run the other way.

Molecular target: Retinaldehyde dehydrogenase 3 (Homo sapiens) (UniProt P47895)
Test: qHTS for Inhibitors of the Aldehyde Dehydrogenase Family (ALDH1A3) Validation screen (AID 2061312); also: nearly all actives have a fitted effect of over 45% in size
Details: ALDH1A3 enzyme inhibition qHTS validation, fluorescence; series mostly up to 84.7 µM

| SMILES | Potency |
| --- | --- |
| Cn1c(=O)c2c(nc(/C=C/c3cccc(Cl)c3)n2C)n(C)c1=O | inactive |
| O=C1/C(=C/c2ccsc2)CC/C1=C\c1cccs1 | inactive |
| NS(=O)(=O)C#Cc1ccccc1 | inactive |
| CC(C)CC(NP(=O)(O)O[C@@H]1O[C@@H](C)[C@H](O)[C@@H](O)[C@H]1O)C(=O)NC(Cc1c[nH]c2ccccc12)C(=O)O (stereo not given in full) | inactive |
| CC(C)NC[C@H](O)COc1ccc(CC(N)=O)cc1 | inactive |
| O[Si](CCCN1CCCCC1)(c1ccc(F)cc1)C1CCCCC1 (stereo not given) | inactive |
| O=C(NCCN1CCOCC1)c1ccc(Cl)cc1 | inactive |
| C[C@H](O)C(=O)C1=Nc2c(nc(N)[nH]c2=O)NC1 | inactive |
| C[C@]12CCC(=O)C=C1CC[C@@H]1[C@@H]2CC[C@@]2(C)[C@H]1CC[C@]2(O)C(=O)CO | inactive |
| NC/C=C/C(=O)O | inactive |
| C[C@]12C[C@H](O)[C@H]3[C@@H](CCC4=CC(=O)CC[C@@]43C)[C@@H]1CC[C@@H]2C(=O)CO | inactive |
| NC(=O)CNCCC(c1ccccc1)c1ccccc1 | inactive |
| CCCc1c(-c2ccc(O)cc2)nn(-c2ccc(O)cc2)c1-c1ccc(O)cc1 | inactive |
| CC(C)NCC(O)COc1ccc(COCCOC(C)C)cc1 (stereo not given) | inactive |
| CN1CC(=O)N/C1=N/C(=O)Nc1cccc(Cl)c1 | inactive |
| CNc1ncnc2c1ncn2[C@@H]1O[C@H](CO)[C@@H](O)[C@H]1O | inactive |
| Clc1cccc(Cl)c1NC1=NCCN1 | inactive |
| COC(=O)[C@@H](N)Cc1ccc(O)c(O)c1 | inactive |
| CCCCNc1c(C(=O)OCC)c(C)nc2c1cnn2CC | inactive |
| C[N+]1(C)C2CC(OC(=O)[C@H](CO)c3ccccc3)CC1C1OC12 (stereo not given in full) | inactive |

| SMILES | Potency |
| --- | --- |
| CN(C)CCC=C1c2ccccc2CCc2ccccc21 | inactive |
| C(=C\c1ccccc1)/CN1CCN(C(c2ccccc2)c2ccccc2)CC1 | inactive |
| CCCn1c(=O)c2c(ncn2C)n(CCC)c1=O | inactive |
| CN(C)CCOC(=O)COc1ccc(Cl)cc1 | inactive |
| Cn1cnc2c(NCc3ccccc3)nc(NCCO)nc21 | inactive |
| CCC(=O)N1CCN(C(=O)c2ccccc2)CC1 | inactive |
| Cc1cc(NC2CCCCC2)nc(-n2nc(C)cc2C)n1 | inactive |
| N[C@@H](COP(=O)(O)O)C(=O)O | inactive |
| Cn1cc(C(=O)OCC2CCN(CCNS(C)(=O)=O)CC2)c2ccccc21 | inactive |
| CCCNC(C)C(=O)Nc1ccccc1C (stereo not given) | inactive |
| O=C(O)c1cc([N+](=O)[O-])ccc1NCCCc1ccccc1 | inactive |
| NC(N)=NC(N)=Nc1ccccc1 | inactive |
| CCN(CC)CCNC(=O)c1ccc(NC(C)=O)cc1 | inactive |
| CC(N)C(=O)OC(C)(C)Cc1ccc(Cl)cc1 (stereo not given) | inactive |
| CC(=O)c1ccc(S(=O)(=O)NC(=O)NC2CCCCC2)cc1 | inactive |
| COc1ccc(CCN(C)CCCC(C#N)(c2cc(OC)c(OC)c(OC)c2)C(C)C)cc1OC (stereo not given) | inactive |
| CC(=O)/C(C)=N/O | inactive |
| CN(C)C(=O)Oc1cccc([N+](C)(C)C)c1 | inactive |
| CCCN(CC1CC1)c1nc(C)nc(Nc2c(Cl)cc(Cl)cc2Cl)c1Cl | inactive |
| O=C(O)c1cc2cc(F)ccc2[nH]1 | inactive |
